# Test results from the supplement of paper PMC8728848.
# This is one part of a sample in which the strongest signals are shown more often than they occur.
# B1: Surfactant Protein D (Human); Neck + Carbohydrate Recognition Domain (NCRD) (Homo sapiens) (protein)
# chain: MLLFLLSALVLLTQPLGYLEAEMKTYSHRTMPSACTLVMCSSVESGLPGRDRDGREGPRGEKGDPGLPGAAGQAGMPGQAGPVGPKGDNGSVGEPGPKGDTGPSGPPGPPGVPGPAGREGALGKQGNIGPQGKPGPKGEAGPKGEVGAPGMQGSAGARGLAGPKGERGVPGERGVPGNTGAAGSAGAMGPQGSPGARGPPGLKGDKGIPGDKGAKGESGLPDVASLRQQVEALQGQVQHLQAAFSQYKKVELFPNGQSVGEKIFKTAQFVKPFTEAQLLCTQAGGQLASPRSAAENAALQQLVVAKNEAAFLSMTDSKTEGKFTYPTGESLVYSNWAPGEPNDAGGSEDCVEIFTNGKWNDRACGEKRLVVCEF
# B2: DC-Sign-R (Homo sapiens), Q9H2X3 (protein)
# chain: MSDSKEPRVQQLGLLEEDPTTSGIRLFPRDFQFQQIHGHKSSTGCLGHGALVLQLLSFMLLAGVLVAILVQVSKVPSSLSQEQSEQDAIYQNLTQLKAAVGELSEKSKLQEIYQELTQLKAAVGELPEKSKLQEIYQELTRLKAAVGELPEKSKLQEIYQELTRLKAAVGELPEKSKLQEIYQELTRLKAAVGELPEKSKLQEIYQELTELKAAVGELPEKSKLQEIYQELTQLKAAVGELPDQSKQQQIYQELTDLKTAFERLCRHCPKDWTFFQGNCYFMSNSQRNWHDSVTACQEVRAQLVVIKTAEEQNFLQLQTSRSNRFSWMGLSDLNQEGTWQWVDGSPLSPSFQRYWNSGEPNNSGNEDCAEFSGSGWNDNRCDVDNYWICKKPAACFRDE
# Key:
# Assay in all cases: glycan array binding signal (z-score within array); higher = stronger binding
# [1] = target: Fuc(a1-2)Gal(b1-3)GalNAc(b1-4)[Neu5Ac(a2-3)]Gal(b1-4)Glc; details: glycan notation: IUPAC condensed, linker removed; mutation: D325A
# Summary of the method: (§1)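 Glycan array binding is given as a within-array Z-score, which can be read as non-binding when negative. The arrays, 3228 of them, came from the Consortium for Functional Glycomics database and were retained only where the protein sequence was available. Z-scores were averaged across arrays of the same protein sequence at different concentrations or buffers and across linkers.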
# [2] = target: Fuc(a1-2)Gal(b1-3)GlcNAc; details: glycan notation: IUPAC condensed, linker removed; mutation: D325A
# Summary of the method: as §1
# [3] = target: Fuc(a1-2)Gal(b1-4)GlcNAc(b1-3)Gal(b1-4)GlcNAc; details: glycan notation: IUPAC condensed, linker removed; mutation: D325A
# Summary of the method: as §1
# [4] = target: Fuc(a1-2)[Gal(a1-3)]Gal(b1-4)Glc; details: glycan notation: IUPAC condensed, linker removed; mutation: D325A
# Summary of the method: as §1
# [5] = target: Fuc(a1-2)[GalNAc(b1-3)]Gal; details: glycan notation: IUPAC condensed, linker removed; mutation: D325A
# Summary of the method: as §1
# [6] = target: Fuc(a1-3)[Gal3S(b1-4)]Glc6S; details: glycan notation: IUPAC condensed, linker removed; mutation: D325A
# Summary of the method: as §1
# [7] = target: Fuc(a1-3)[Gal3S(b1-4)]GlcNAc; details: glycan notation: IUPAC condensed, linker removed; mutation: D325A
# Summary of the method: as §1
# [8] = target: Gal(a1-3)GalNAc; details: glycan notation: IUPAC condensed, linker removed; mutation: D325A
# Summary of the method: as §1
# [9] = target: Gal(b1-3)GlcNAc(b1-3)Gal(b1-4)GlcNAc; details: glycan notation: IUPAC condensed, linker removed; mutation: D325A
# Summary of the method: as §1
# [10] = target: Gal(b1-4)GlcNAc(b1-2)Man(a1-3)[Gal(b1-4)GlcNAc(b1-2)Man(a1-6)]Man(b1-4)GlcNAc(b1-4)GlcNAc; details: glycan notation: IUPAC condensed, linker removed; mutation: D325A
# Summary of the method: as §1
# [11] = target: Gal(b1-4)GlcNAc(b1-3)Gal(b1-3)GlcNAc; details: glycan notation: IUPAC condensed, linker removed; mutation: D325A
# Summary of the method: as §1
# [12] = target: Gal3S(b1-3)GalNAc; details: glycan notation: IUPAC condensed, linker removed; mutation: D325A
# Summary of the method: as §1
# [13] = target: Gal4S6S(b1-4)GlcNAc; details: glycan notation: IUPAC condensed, linker removed; mutation: D325A
# Summary of the method: as §1
# [14] = target: GlcA(b1-6)Gal; details: glycan notation: IUPAC condensed, linker removed; mutation: D325A
# Summary of the method: as §1
# [15] = target: GlcNAc(b1-4)Gal(b1-4)GlcNAc; details: glycan notation: IUPAC condensed, linker removed; mutation: D325A
# Summary of the method: as §1
# [16] = target: Man(a1-2)Man(a1-2)Man(a1-3)Man; details: glycan notation: IUPAC condensed, linker removed; mutation: D325A
# Summary of the method: as §1
# [17] = target: Man(a1-2)Man(a1-3)[Man(a1-2)Man(a1-6)]Man(a1-6)[Man(a1-2)Man(a1-2)Man(a1-3)]Man; details: glycan notation: IUPAC condensed, linker removed; mutation: D325A
# Summary of the method: as §1
# [18] = target: Man(a1-2)Man(a1-6)[Man(a1-3)]Man(a1-6)[Man(a1-2)Man(a1-2)Man(a1-3)]Man; details: glycan notation: IUPAC condensed, linker removed; mutation: D325A
# Summary of the method: as §1
# [19] = target: Man(a1-3)[Man(a1-6)]Man(a1-6)[Man(a1-2)Man(a1-3)]Man(b1-4)GlcNAc(b1-4)GlcNAc; details: glycan notation: IUPAC condensed, linker removed; mutation: D325A
# Summary of the method: as §1
# [20] = target: Man(a1-3)[Man(a1-6)]Man(a1-6)[Man(a1-3)]Man; details: glycan notation: IUPAC condensed, linker removed; mutation: D325A
# Summary of the method: as §1
# [21] = target: Neu5Gc(a2-3)Gal(b1-4)[Fuc(a1-3)]GlcNAc; details: glycan notation: IUPAC condensed, linker removed; mutation: D325A
# Summary of the method: as §1
# [22] = target: Neu5Ac(a2-3)Gal(b1-3)[GlcNAc(b1-6)]GalNAc; details: glycan notation: IUPAC condensed, linker removed
# Summary of the method: as §1
# [23] = target: Neu5Ac(a2-3)Gal(b1-4)GlcNAc(b1-3)Gal(b1-4)GlcNAc(b1-2)Man(a1-3)[Neu5Ac(a2-3)Gal(b1-4)GlcNAc(b1-3)Gal(b1-4)GlcNAc(b1-2)Man(a1-6)]Man(b1-4)GlcNAc(b1-4)GlcNAc; details: glycan notation: IUPAC condensed, linker removed
# Summary of the method: as §1
# [24] = target: Neu5Ac(a2-3)Gal(b1-4)GlcNAc(b1-3)Gal(b1-4)GlcNAc(b1-3)GalNAc; details: glycan notation: IUPAC condensed, linker removed
# Summary of the method: as §1
# [25] = target: Neu5Ac(a2-3)Gal(b1-4)GlcNAc6S; details: glycan notation: IUPAC condensed, linker removed
# Summary of the method: as §1
# [26] = target: Neu5Ac(a2-3)Gal(b1-4)[Fuc(a1-3)]GlcNAc6S; details: glycan notation: IUPAC condensed, linker removed
# Summary of the method: as §1
# [27] = target: Neu5Ac(a2-3)Gal6S(b1-4)GlcNAc; details: glycan notation: IUPAC condensed, linker removed
# Summary of the method: as §1
# [28] = target: Neu5Ac(a2-3)[Neu5Ac(a2-6)]GalNAc; details: glycan notation: IUPAC condensed, linker removed
# Summary of the method: as §1
# [29] = target: Neu5Ac(a2-6)Gal(b1-4)GlcNAc(b1-2)Man(a1-3)[Neu5Ac(a2-6)Gal(b1-4)GlcNAc(b1-2)Man(a1-6)]Man(b1-4)GlcNAc(b1-4)[Fuc(a1-6)]GlcNAc; details: glycan notation: IUPAC condensed, linker removed
# Summary of the method: as §1
# [30] = target: Neu5Ac(a2-6)Gal(b1-4)GlcNAc(b1-2)[Neu5Ac(a2-6)Gal(b1-4)GlcNAc(b1-4)]Man(a1-3)[GlcNAc(b1-4)][Neu5Ac(a2-6)Gal(b1-4)GlcNAc(b1-2)[Neu5Ac(a2-6)Gal(b1-4)GlcNAc(b1-6)]Man(a1-6)]Man(b1-4)GlcNAc(b1-4)GlcNAc; details: glycan notation: IUPAC condensed, linker removed
# Summary of the method: as §1
# [31] = target: Neu5Ac(a2-6)Gal(b1-4)GlcNAc(b1-3)Gal(b1-4)GlcNAc; details: glycan notation: IUPAC condensed, linker removed
# Summary of the method: as §1
# [32] = target: Neu5Ac(a2-6)Gal(b1-4)GlcNAc(b1-3)Gal(b1-4)GlcNAc(b1-2)Man(a1-3)[Neu5Ac(a2-6)Gal(b1-4)GlcNAc(b1-3)Gal(b1-4)GlcNAc(b1-2)Man(a1-6)]GalNAc; details: glycan notation: IUPAC condensed, linker removed
# Summary of the method: as §1
# [33] = target: Neu5Ac(a2-6)Gal(b1-4)GlcNAc(b1-3)Gal(b1-4)GlcNAc(b1-3)Gal(b1-4)GlcNAc(b1-2)Man(a1-3)[Neu5Ac(a2-6)Gal(b1-4)GlcNAc(b1-3)Gal(b1-4)GlcNAc(b1-3)Gal(b1-4)GlcNAc(b1-2)Man(a1-6)]GalNAc; details: glycan notation: IUPAC condensed, linker removed
# Summary of the method: as §1
# [34] = target: Neu5Ac(b2-6)Gal(b1-4)GlcNAc; details: glycan notation: IUPAC condensed, linker removed
# Summary of the method: as §1
# [35] = target: Neu5Gc(a2-8)Neu5Gc(a2-3)Gal(b1-4)GlcNAc(b1-3)Gal(b1-4)GlcNAc; details: glycan notation: IUPAC condensed, linker removed
# Summary of the method: as §1
Binder,glycan array binding signal (z-score) [1],glycan array binding signal (z-score) [2],glycan array binding signal (z-score) [3],glycan array binding signal (z-score) [4],glycan array binding signal (z-score) [5],glycan array binding signal (z-score) [6],glycan array binding signal (z-score) [7],glycan array binding signal (z-score) [8],glycan array binding signal (z-score) [9],glycan array binding signal (z-score) [10],glycan array binding signal (z-score) [11],glycan array binding signal (z-score) [12],glycan array binding signal (z-score) [13],glycan array binding signal (z-score) [14],glycan array binding signal (z-score) [15],glycan array binding signal (z-score) [16],glycan array binding signal (z-score) [17],glycan array binding signal (z-score) [18],glycan array binding signal (z-score) [19],glycan array binding signal (z-score) [20],glycan array binding signal (z-score) [21],glycan array binding signal (z-score) [22],glycan array binding signal (z-score) [23],glycan array binding signal (z-score) [24],glycan array binding signal (z-score) [25],glycan array binding signal (z-score) [26],glycan array binding signal (z-score) [27],glycan array binding signal (z-score) [28],glycan array binding signal (z-score) [29],glycan array binding signal (z-score) [30],glycan array binding signal (z-score) [31],glycan array binding signal (z-score) [32],glycan array binding signal (z-score) [33],glycan array binding signal (z-score) [34],glycan array binding signal (z-score) [35]
B1,-0.163,-0.276,-0.226,-0.272,-0.268,-0.246,-0.269,-0.164,-0.267,-0.273,-0.269,-0.274,-0.275,-0.26,-0.128,5.67,5.16,4.8,4.71,4.73,-0.27,,,,,,,,,,,,,,
B2,,,,,,,,,,,,,,,,,,,,,,2.7,1.11,2.49,-0.795,-0.531,-0.255,0.964,-0.156,3.11,-0.464,4.44,2.81,3.63,1.55
